# ± gives the standard deviation of the averaged measurements.
# Assays:
# Experiment in all cases: promoter activity interaction Z-score (Lux/OD deviation from empty-vector control); higher = stronger promoter induction by the compound
# [1] = system: E. coli BW25113 acrABp lux reporter
# In short: (§1)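 E. coli BW25113, as wild type or one of three single-gene deletion strains, carried low-copy luxCDABE promoter reporters and grew in 40 µl LB Lennox in 384-well plates at 37°C, with OD600 and luminescence read every 30 min for 12 h. Each compound was run at four 1:2 dilutions in biological duplicates, integration spanned 0–8 h for wild type and 1–9 h for deletion strains, and wells under 10% of the median growth value were dropped. The score is the Z-transformed residual of growth-normalised luminescence fitted against a control.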
# [2] = system: E. coli BW25113 micFp lux reporter
# In short: as §1
# [3] = system: E. coli BW25113 ompFp lux reporter
# In short: as §1
# [4] = system: E. coli BW25113 robp lux reporter
# In short: as §1
# [5] = system: E. coli BW25113 soxSp lux reporter
# In short: as §1
# [6] = system: E. coli BW25113 tolCp lux reporter
# In short: as §1
# [7] = 0.62 µg/ml, genetic background: wild type
# [8] = 0.62 µg/ml, genetic background: ΔmarA
# [9] = 0.62 µg/ml, genetic background: Δrob
# [10] = 0.62 µg/ml, genetic background: ΔsoxS
# [11] = 1.2 µg/ml, genetic background: wild type
# [12] = 1.2 µg/ml, genetic background: ΔmarA
# [13] = 1.2 µg/ml, genetic background: Δrob
# [14] = 1.2 µg/ml, genetic background: ΔsoxS
# [15] = 2.5 µg/ml, genetic background: wild type
# [16] = 2.5 µg/ml, genetic background: ΔmarA
# [17] = 2.5 µg/ml, genetic background: Δrob
# [18] = 2.5 µg/ml, genetic background: ΔsoxS
# [19] = 5 µg/ml, genetic background: wild type
# [20] = 5 µg/ml, genetic background: ΔmarA
# [21] = 5 µg/ml, genetic background: Δrob
# [22] = 5 µg/ml, genetic background: ΔsoxS
compound,measurement,setting,value
CN[C@@H]1[C@H](O)[C@H](NC)[C@H]2O[C@@]3(O)C(=O)C[C@@H](C)O[C@H]3O[C@@H]2[C@H]1O [Spectinomycin],promoter activity interaction Z-score,[1]; [7],-0.0967 ± 0.053
same,promoter activity interaction Z-score,[1]; [8],0.63 ± 1.1
same,promoter activity interaction Z-score,[1]; [9],-0.155 ± 0.22
same,promoter activity interaction Z-score,[1]; [10],-0.229 ± 0.36
same,promoter activity interaction Z-score,[1]; [11],0.0581 ± 0.015
same,promoter activity interaction Z-score,[1]; [12],1.75 ± 0.53
same,promoter activity interaction Z-score,[1]; [13],-0.245 ± 0.14
same,promoter activity interaction Z-score,[1]; [14],0.468 ± 0.31
same,promoter activity interaction Z-score,[1]; [15],-0.0145 ± 0.16
same,promoter activity interaction Z-score,[1]; [16],0.746 ± 1
same,promoter activity interaction Z-score,[1]; [17],-0.204 ± 0.38
same,promoter activity interaction Z-score,[1]; [18],-0.222 ± 0.034
same,promoter activity interaction Z-score,[1]; [19],0.0345 ± 0.34
same,promoter activity interaction Z-score,[1]; [20],1.39 ± 0.42
same,promoter activity interaction Z-score,[1]; [21],0.0966 ± 0.39
same,promoter activity interaction Z-score,[1]; [22],0.99 ± 0.69
same,promoter activity interaction Z-score,[2]; [7],0.0396 ± 0.21
same,promoter activity interaction Z-score,[2]; [8],0.0233 ± 0.13
same,promoter activity interaction Z-score,[2]; [9],0.0237 ± 0.29
same,promoter activity interaction Z-score,[2]; [10],-0.0535 ± 0.0022
same,promoter activity interaction Z-score,[2]; [11],0.102 ± 0.093
same,promoter activity interaction Z-score,[2]; [12],-0.0481 ± 0.051
same,promoter activity interaction Z-score,[2]; [13],-0.00303 ± 0.08
same,promoter activity interaction Z-score,[2]; [14],0.208 ± 0.053
same,promoter activity interaction Z-score,[2]; [15],0.0906 ± 0.13
same,promoter activity interaction Z-score,[2]; [16],0.0124 ± 0.13
same,promoter activity interaction Z-score,[2]; [17],-0.193 ± 0.016
same,promoter activity interaction Z-score,[2]; [18],0.131 ± 0.081
same,promoter activity interaction Z-score,[2]; [19],0.33 ± 0.19
same,promoter activity interaction Z-score,[2]; [20],-0.0142 ± 0.091
same,promoter activity interaction Z-score,[2]; [21],-0.115 ± 0.2
same,promoter activity interaction Z-score,[2]; [22],0.467 ± 0.33
same,promoter activity interaction Z-score,[3]; [7],0.543 ± 0.52
same,promoter activity interaction Z-score,[3]; [8],0.58 ± 0.32
same,promoter activity interaction Z-score,[3]; [9],0.8 ± 0.87
same,promoter activity interaction Z-score,[3]; [10],0.0444 ± 0.43
same,promoter activity interaction Z-score,[3]; [11],0.46 ± 0.84
same,promoter activity interaction Z-score,[3]; [12],0.92 ± 1.9
same,promoter activity interaction Z-score,[3]; [13],1.39 ± 1.6
same,promoter activity interaction Z-score,[3]; [14],0.446 ± 0.44
same,promoter activity interaction Z-score,[3]; [15],0.634 ± 0.23
same,promoter activity interaction Z-score,[3]; [16],0.0667 ± 0.36
same,promoter activity interaction Z-score,[3]; [17],0.00624 ± 0.23
same,promoter activity interaction Z-score,[3]; [18],0.0301 ± 0.019
same,promoter activity interaction Z-score,[3]; [19],1.76 ± 0.4
same,promoter activity interaction Z-score,[3]; [20],3.2 ± 2
same,promoter activity interaction Z-score,[3]; [21],1.79 ± 0.59
same,promoter activity interaction Z-score,[3]; [22],1.52 ± 0.2
same,promoter activity interaction Z-score,[4]; [7],0.57 ± 0.013
same,promoter activity interaction Z-score,[4]; [8],0.679 ± 0.25
same,promoter activity interaction Z-score,[4]; [9],0.28 ± 0.54
same,promoter activity interaction Z-score,[4]; [10],0.0239 ± 0.071
same,promoter activity interaction Z-score,[4]; [11],1.23 ± 0.055
same,promoter activity interaction Z-score,[4]; [12],1.12 ± 1
same,promoter activity interaction Z-score,[4]; [13],0.344 ± 1.1
same,promoter activity interaction Z-score,[4]; [14],0.459 ± 0.35
same,promoter activity interaction Z-score,[4]; [15],1.05 ± 0.45
same,promoter activity interaction Z-score,[4]; [16],-0.18 ± 0.022
same,promoter activity interaction Z-score,[4]; [17],-0.207 ± 0.35
same,promoter activity interaction Z-score,[4]; [18],-0.519 ± 0.17
same,promoter activity interaction Z-score,[4]; [19],1.2 ± 0.5
same,promoter activity interaction Z-score,[4]; [20],1.72 ± 1.6
same,promoter activity interaction Z-score,[4]; [21],0.387 ± 0.033
same,promoter activity interaction Z-score,[4]; [22],0.464 ± 0.086
same,promoter activity interaction Z-score,[5]; [7],-0.101 ± 0.17
same,promoter activity interaction Z-score,[5]; [8],-0.203 ± 0.0084
same,promoter activity interaction Z-score,[5]; [9],-0.117 ± 0.15
same,promoter activity interaction Z-score,[5]; [10],-0.425 ± 0.2
same,promoter activity interaction Z-score,[5]; [11],-0.0613 ± 0.16
same,promoter activity interaction Z-score,[5]; [12],-0.366 ± 0.011
same,promoter activity interaction Z-score,[5]; [13],-0.175 ± 0.039
same,promoter activity interaction Z-score,[5]; [14],-0.141 ± 0.26
same,promoter activity interaction Z-score,[5]; [15],-0.0221 ± 0.0045
same,promoter activity interaction Z-score,[5]; [16],-0.26 ± 0.096
same,promoter activity interaction Z-score,[5]; [17],-0.323 ± 0.11
same,promoter activity interaction Z-score,[5]; [18],-0.283 ± 0.26
same,promoter activity interaction Z-score,[5]; [19],0.172 ± 0.16
same,promoter activity interaction Z-score,[5]; [20],-0.231 ± 0.12
same,promoter activity interaction Z-score,[5]; [21],-0.25 ± 0.12
same,promoter activity interaction Z-score,[5]; [22],-0.213 ± 0.14
same,promoter activity interaction Z-score,[6]; [7],0.361 ± 0.53
same,promoter activity interaction Z-score,[6]; [8],0.711 ± 0.34
same,promoter activity interaction Z-score,[6]; [9],0.221 ± 0.16
same,promoter activity interaction Z-score,[6]; [10],-0.376 ± 0.49
same,promoter activity interaction Z-score,[6]; [11],-0.382 ± 0.52
same,promoter activity interaction Z-score,[6]; [12],-0.763 ± 0.28
same,promoter activity interaction Z-score,[6]; [13],-0.313 ± 0.84
same,promoter activity interaction Z-score,[6]; [14],0.357 ± 0.55
same,promoter activity interaction Z-score,[6]; [15],-0.207 ± 0.26
same,promoter activity interaction Z-score,[6]; [16],-0.0988 ± 1.2
same,promoter activity interaction Z-score,[6]; [17],-0.56 ± 0.75
same,promoter activity interaction Z-score,[6]; [18],0.223 ± 0.16
same,promoter activity interaction Z-score,[6]; [19],0.269 ± 0.23
same,promoter activity interaction Z-score,[6]; [20],-0.244 ± 0.4
same,promoter activity interaction Z-score,[6]; [21],-0.307 ± 0.99
same,promoter activity interaction Z-score,[6]; [22],0.299 ± 0.054

# — the supplement of paper PMC12282887
